High-throughput results as filed in PubChem.
Pf Dd2 inh – qHTS Primary assay for Inhibitors of Plasmodium falciparum Dd2 growth in vitro. Potency, µM (top dose mostly 28.9 µM), usual class: inhibitors. AID 1347417, 2020. P. falciparum Dd2 growth, SYBR Green, 72 h. actives 4.3% (n = 120,000); active = well fitted inhibition curve with a large enough effect; also: nearly all actives have a fitted effect of over 65% in size
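Infected erythrocytes (Dd2, 0.3% parasitemia, 2.5% hematocrit final) are added to compound in RPMI-1640/Albumax II medium, grown 72 h at 37C in low oxygen, then lysed with saponin/Triton-X containing SYBR Green and read by fluorescence.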
Hits are given with their value; n = inactive; [ ] = another dose, or the depositor's remark. The entries come from a sample that favours hits as a whole.

SMILES	Pf Dd2 inh
COc1cc(CNCc2ccccc2C)ccc1OCC(O)CN1CCC(O)CC1 (stereo unspecified)	n
COCc1nncn1C1CCN(S(=O)(=O)c2ccc(Cl)c(C)c2)CC1	n
COCCCNc1ncnc2onc(-c3ccc(F)cc3)c12	n
O=C(NCc1cccs1)c1cc(-c2cccc(C(F)(F)F)c2)c2nncn2n1	2µM
COc1ccccc1NC(=O)c1c(NC(=O)COc2ccccc2)sc2c1CCCCC2	n
CC(=O)Nc1ccc(CN2C(=O)OC3(CCN(Cc4ccccc4)CC3)C2(C)c2ccccc2)cc1 (stereo unspecified)	n
Cc1cc2c(c(=O)n(-c3ccc(F)cc3)c(=O)n2CC(=O)Nc2ccccc2Cl)n1C	n
O=C([C@H]1CN2CC[C@H]1C[C@@H]2Cn1cc(CO)nn1)N1CCCC1	n
Cc1ccc(CNC(=O)c2ccc3nc(N4CCCCC4)sc3c2)cc1	n
C[C@@H](NC(=O)c1cccn1C)c1c(-c2ccc(F)cc2)noc1C(=O)O	n
CCN(CC)CCNC(=O)c1cn(CCOC)c(=O)c2c1c1ccccc1n2C	10µM
COc1ccc(N2CCN(C(=O)c3c(OC)cc(=O)n4c3CCCC4)CC2)cc1	n
CC(=O)N1CCC(N2CCC3(CC2)CC(C(=O)N2CCOCC2)N(C)C3)CC1 (stereo unspecified)	n
COc1ccc(-c2cn3c(n2)sc2cc(C(=O)N4CCCCC4)ccc23)cc1	n
CN(Cc1ccc(F)cc1)Cc1cccn1C	n
CCn1c(CO)nnc1C1CC(NC(=O)Cn2ncc3ccccc32)C1 (stereo unspecified)	n
COC[C@@H]1CN(c2ncccn2)C[C@H]1C(=O)NCCn1cccn1	n
Cc1nc(C)c(C(=O)N2CCC(CC(=O)N(C)Cc3ccccc3)C2)s1 (stereo unspecified)	n
O=C(Nc1ccc(F)cc1)N1CCN2C(=O)N(C3CCOCC3)C[C@H]2C1	n
Cc1nn(C)cc1C(=O)N1C[C@@H](CO)[C@H](c2ccccn2)C1	n
COc1ccc(-c2ccc3ncc(Nc4ccc(C(N)=O)cc4)n3n2)cn1	n
O=c1cc(-c2ccccc2)c2ccc3c(c2o1)CN(Cc1cccc(Cl)c1)CO3	0.63µM
COc1ccc(C2Nc3ccccc3-c3cc(C)nn32)c(OC)c1 (stereo unspecified)	n
Cc1cccc(OCC(=O)NCc2nnc3ccc(-c4ccccc4)nn23)c1	n
O=C(/C=C/c1ccc(F)cc1)Nc1nc2n(n1)C(c1ccc(Cl)cc1)C=C(c1ccccc1)N2 (stereo unspecified)	11.2µM
SMILES	Pf Dd2 inh
Cc1ncoc1C(=O)N1CCCCCCNC(=O)CC1	n
COCCN1C(=O)c2ccccc2C(C(=O)Nc2cc(C)ccc2OC)C12CCCCC2 (stereo unspecified)	10µM
O=C(c1ccno1)N1C[C@@H]2OCC(=O)N(Cc3ccccn3)[C@@H]2C1	n
Cc1sc2ccn(C)c(=O)c2c1C(=O)NC1CCN(Cc2ccccc2)CC1	n
O=C(Nc1ccc(-c2nnc3n2CCCC3)cc1)c1cccc(Cl)c1	n
CCn1nccc1C(=O)NCCC1CCN(C(=O)Nc2ccccc2)CC1	n
Cc1cc(C)cc(-c2ccccc2C=O)c1	n
COc1ccc(-c2cc(-c3cccc(O)c3)cn3cncc23)cc1	1.3µM
CCOc1ccc(NC(=O)Cn2cc(C(=O)c3ccco3)c3ccccc32)cc1	n
N#Cc1ccccc1CN1CCNc2nc(COc3ccccc3)n(Cc3ccccc3)c2C1=O	n
COc1cccc(OCc2nc3ccccc3n2Cc2ccccc2)c1	n[5.79 µM]
CN(Cc1ccccn1)Cc1ccccc1C(F)(F)F	n
Cc1nn2c(c1-c1ccccc1C(C)C)N(C(=O)c1cccnc1)CCC2	n
Cc1cc(F)ccc1NC(=O)c1csc2c1CCC(C)C2 (stereo unspecified)	4.47µM
COc1cccc(-c2cccc(COc3cnc4c(ccn4CC(=O)O)c3)c2)c1F	n
COc1cc(OC)cc(C(=O)NCC2CCCN(Cc3cnn(C)c3C)C2)c1 (stereo unspecified)	n
CCN1CCN(c2ncc3c(n2)CCN(Cc2cc(Br)cs2)C3)CC1	13µM
FC1CCN(Cc2cn(Cc3ccccc3)nc2-c2cc3ccccc3o2)CC1	7.94µM
Cc1cc(CN2CCN(C(=O)CNC3CC3)CC(C(=O)O)C2)on1 (stereo unspecified)	n
CN(C)c1ccc(C(=O)N2CC[C@@H](CC(=O)O)[C@@H](CCN3C[C@@H]4C[C@H](C3)c3cccc(=O)n3C4)C2)cc1	n
CSc1ccc(NC(=O)c2cc3c(s2)CN(C2CC2)C3)cc1	10µM
Cc1cc(S(=O)(=O)N[C@@H]2CCOC[C@H]2OCc2cscn2)n(C)n1	n
CN(Cc1cccn1C)[S+](=O)([O-])c1cccs1	n
COCC1CN(S(=O)(=O)c2cc(F)ccc2OC)CC12CCNCC2 (stereo unspecified)	n
O=C(Cn1ccn2nc(-c3ccc(F)cc3)c(CO)c2c1=O)NCCc1ccc(Cl)cc1	n
SMILES	Pf Dd2 inh
COc1cccc(CN2C(=O)OC3(CCN(Cc4c[nH]c5ccccc45)CC3)C2(C)c2cccnc2)c1 (stereo unspecified)	0.794µM
COc1ccccc1Nc1ncc2c(n1)CN(C(=O)c1ccnn1C)CCN2	n
O=C(NCc1nnnn1-c1ccccc1)C1CC2(CCNCC2)CN1 (stereo unspecified)	n
CC1=C[C@@H](CNC(=O)C2CC2)[C@H](C(C)C)C[C@H]1Cc1nc2ccncc2[nH]1	n
CCCN(C)c1nccnc1OC1CCN(C(=O)C2CCOCC2)C1 (stereo unspecified)	n
CCOC(=O)c1[nH]c2c(c1Cc1ccccc1C)C(=O)CC(c1ccccc1)C2 (stereo unspecified)	8.9µM
CC(C)C1=NOC2(CCN(Cc3cccc(C(F)(F)F)c3)CC2)C1	n
COc1ccc(-c2cc(N3CCC(NC(=O)c4cc(F)ccc4Cl)CC3)n[nH]2)cc1	n
O=C(Nc1ccc(Cl)cc1)c1cnn2c1NC(c1ccccc1)=CC2c1ccccc1 (stereo unspecified)	3.16µM
O=C(CCc1ccccc1)N1CCCc2ncc(C(=O)N3CCCC[C@@H]3Cc3ccccc3)cc21	n
O=C1CNc2ccc(C(=O)NCc3cc4n(n3)CCCNC4)cc2N1	n
CCNc1ncnc2sc3c(c12)CCN(C(=O)c1ccnn1C)C3	11µM
COCCc1noc([C@@H]2CN(C(=O)CC3=CCCCC3)C[C@H]2CO)n1	n
O=c1oc2c(CN3CCOCC3)c(O)ccc2cc1-c1ccc(Cl)cc1	7.1µM
O=C(O)c1cncc(-c2cccc(CN3CCOCC3)c2)n1	n
O=C(C1CCc2nnc(-c3ccc(Cl)nc3)n21)N1CCCC1 (stereo unspecified)	n
O=C1CCCN1CCN1CCOc2c(O)cc(-c3csc4ccccc34)cc2C1	11µM
COc1ccccc1-n1cc(C(=O)N2CCCC2c2nonc2C)cn1 (stereo unspecified)	n
CCc1cc(N2CCC(Cc3nncn3C)CC2)nc(N2CCOCC2)n1	n
CCOC(=O)C1=CN(CC(=O)Nc2ccccc2Cl)S(=O)(=O)N=C1C	n
CCCn1c(C)cnc1CC1CCCN(S(C)(=O)=O)C1 (stereo unspecified)	n
CSc1nn(CC(=O)Nc2ccccc2F)c(N)c1S(=O)(=O)c1ccccc1	n
COc1ccc(C(=O)N2CCC3(CC2)NCCc2c3[nH]c3ccccc23)cc1	n
COC(=O)c1cn([C@H]2CO[C@H]3[C@@H]2OC[C@@H]3NC(=O)c2ccc(N(C)C)cc2)nn1	n
